Measured values taken from PubChem BioAssay (Tox21).
Unmarked numbers belong to inactive results. Active and inactive are the calls of the source. Calls come from the whole dose curve; as a rule, active = well fitted curve in the direction sought with a large enough effect in the repeat runs; inconclusive = weak or mixed curves; inactive = flat fitted curve, though single readings scatter.

assay: qHTS assay to test for compound auto fluorescence at 460 nm (blue) in HepG2 cell free culture (AID 720685); settings: Cell-free culture medium, blue autofluorescence 405/460 nm; series mostly up to 46 µM; fluorescence, % of fluorescent control: at the top concentration
Procedure, shortened: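 Cell-free plates of MEM plus 10% FBS received 23 nL compound or DMSO vehicle; blue-channel (405/460 nm) intensity scored against triamterene as reference fluorophore.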
% is set by controls: 0 for no effect and ±100 for the full control effect.

Compound	fluorescence, % of fluorescent control	outcome
S=C1SCN(Cc2ccccc2)CN1Cc1ccccc1	-0.0255%	–
CC(C)CCCC(C)NC(C)C (configuration not stated)	0.0141%	–
CC[C@H]1OC(=O)[C@H](C)[C@@H](O[C@H]2C[C@@](C)(OC)[C@@H](O)[C@H](C)O2)[C@H](C)[C@@H](O[C@@H]2O[C@H](C)C[C@H](N(C)C)[C@H]2O)[C@](C)(O)C[C@@H](C)[C@@H]2N[C@@H](COCCOC)O[C@@H]([C@H]2C)[C@]1(C)O	0.123%	–
C[C@H](CCCC(C)(C)O)[C@H]1CC[C@H]2[C@@H]3CC=C4C[C@@H](O)CC[C@]4(C)[C@H]3CC[C@]12C	0.0738%	–
COc1ccc(/C=C/C(=O)OCCC(C)C)cc1	0.107%	–
O=C(NNCNNC(=O)c1ccncc1)c1ccncc1	-0.0374%	–
Cc1ccccc1	–	inactive
C=C1C(=C/C=C2\CCC[C@]3(C)[C@@H]([C@H](C)/C=C/[C@H](C)C(C)C)CC[C@@H]23)C[C@@H](O)C[C@@H]1O	6.91%	–
CC[C@H](C)[C@H]1O[C@]2(CC[C@@H]1C)C[C@@H]1C[C@@H](C/C=C(\C)[C@@H](O[C@H]3C[C@H](OC)[C@@H](O[C@H]4C[C@H](OC)[C@@H](O)[C@H](C)O4)[C@H](C)O3)[C@@H](C)/C=C/C=C3\CO[C@@H]4[C@H](O)C(C)=C[C@@H](C(=O)O1)[C@]34O)O2	0.0035%	–
O=C(O)[C@@H](O)[C@H](O)[C@H](O)[C@@H](O)C(=O)O (tested in a mixture with another compound)	-0.119%	–
CCCCC[C@H](O)/C=C/[C@H]1[C@H](O)CC(=O)[C@@H]1CCCCCCC(=O)O	0.0672% [at 18.6 µM]	–
O=P(O)(O)OC[C@H](O)CO	0.0834%	–
Cn1c(O)c(N=NC(N)=S)c2ccccc21	-0.155%	–
CCCC(=O)O[C@]1(C(=O)COC(=O)CC)[C@@H](C)C[C@H]2[C@@H]3CCC4=CC(=O)C=C[C@]4(C)[C@@]3(F)[C@@H](O)C[C@@]21C	0.0579%	–
CO[C@H]1C[C@H](O[C@H]2[C@H](C)[C@@H](O[C@@H]3O[C@H](C)C[C@H](N(C)C)[C@H]3OC(C)=O)[C@@H](C)C[C@]3(CO3)C(=O)[C@H](C)[C@@H](OC(C)=O)[C@@H](C)[C@@H](C)OC(=O)[C@@H]2C)O[C@@H](C)[C@@H]1OC(C)=O	-0.119% [at 18.6 µM]	–
CCN(CC)c1ccc(C(=C2C=CC(=[N+](CC)CC)C=C2)c2ccccc2)cc1	0.127%	–
CC(=O)O[C@H]1C[C@@H]2CC[C@@H]3[C@H](CC[C@@]4(C)[C@H]3C[C@H](N3CC[N+](C)(C)CC3)[C@@H]4OC(C)=O)[C@@]2(C)C[C@@H]1N1CC[N+](C)(C)CC1	0.0197%	–
COc1cc(-c2ccc(-[n+]3nc(-c4ccccc4)nn3-c3ccc([N+](=O)[O-])cc3)c(OC)c2)ccc1-[n+]1nc(-c2ccccc2)nn1-c1ccc([N+](=O)[O-])cc1	-0.171%	–
Cn1nnnc1SCC1=C(C(=O)O)N2C(=O)[C@@H](NC(=O)[C@H](OC=O)c3ccccc3)[C@H]2SC1	1.1%	–
Cn1cc(NC(=O)c2cc(NC(=O)c3cc(NC=O)cn3C)cn2C)cc1C(=O)NCCC(=N)N	0.149%	–
O=P(O)(O)OC[C@H]1O[C@](O)(COP(=O)(O)O)[C@@H](O)[C@@H]1O	-0.0328%	–
C#C[C@]1(O)CC[C@H]2[C@@H]3CCC4=CCCC[C@@H]4[C@H]3C(=C)C[C@@]21CC	0.0322%	–
CN=C1C=CC(=C(c2ccc(N(C)C)cc2)c2ccc(N(C)C)cc2)C=C1	-0.211%	–

assay: qHTS assay to test for compound auto fluorescence at 535 nm (green) in HepG2 cell free culture (AID 720686); settings: Cell-free medium, green autofluorescence 485/535 nm; series mostly up to 46 µM; fluorescence, % of fluorescein control: at the top concentration

Compound	fluorescence, % of fluorescein control	Potency
CC(C)(C)CC(C)(C)c1cc(Cc2cc(C(C)(C)CC(C)(C)C)cc(-n3nc4ccccc4n3)c2O)c(O)c(-n2nc3ccccc3n2)c1	0.0268%	–
CCCC(=O)N1CCCN(c2nc(N)c3cc(OC)c(OC)cc3n2)CC1	-0.0088%	–
COCC1=C(C(=O)OC(C)OC(=O)OC(C)C)N2C(=O)[C@@H](NC(=O)/C(=N\OC)c3csc(N)n3)[C@H]2SC1 (some centres not stated)	–	inactive
CN1CCC(OC(=O)C(Oc2ccc(Cl)cc2)Oc2ccc(Cl)cc2)CC1	0.0575%	–
CC(C)[C@@H](C)/C=C/[C@@H](C)[C@H]1CC[C@H]2/C(=C/C=C3\C[C@@H](O)CC[C@@H]3C)CCC[C@]12C	0.0288%	–
O=C1c2ccccc2C(=O)C1c1ccc(Cl)cc1	-0.0358%	–
O=C(CCCN1CCC(n2c(=S)[nH]c3ccccc32)CC1)c1ccc(F)cc1	-0.0746%	–
CC1(C)[C@@H]2CC[C@@]1(C)[C@H](OC(=O)CSC#N)C2	-0.0468%	–
CN1CCC(CN2c3ccccc3Sc3ccccc32)C1 (configuration not stated)	0.0155%	–
CC(C)Cc1ccc([C@@H](C)C(=O)NS(C)(=O)=O)cc1	0.0591%	–
CC(C)N1CCN(c2ccc(OC[C@H]3CO[C@](Cn4cncn4)(c4ccc(Cl)cc4Cl)O3)cc2)CC1	0.0241% [at 18.6 µM]	–
Cc1ccc(C2(O)CCN(CCCC(=O)c3ccc(F)cc3)CC2)cc1	-0.0341%	–
CCN(CC)CCOCCOC(=O)C(CC)(CC)c1ccccc1	-0.0329%	–
CCC(=O)c1ccc2c(c1)N(CCCN1CCN(CCO)CC1)c1ccccc1S2	0.0219%	–
O=S(O)CNc1ccc(S(=O)(=O)c2ccc(NCS(=O)O)cc2)cc1	-0.0115%	–
CCCCCCCCCCCCCCCCOCCOCCOCCOCCOCCOCCOCCOCCOCCOCCOCCOCCOCCOCCOCCOCCOCCOCCOCCOCCO	0.0016%	–
S=C1SCN(Cc2ccccc2)CN1Cc1ccccc1	-0.0976%	–
CC(C)CCCC(C)NC(C)C (configuration not stated)	0.0279%	–
CC[C@H]1OC(=O)[C@H](C)[C@@H](O[C@H]2C[C@@](C)(OC)[C@@H](O)[C@H](C)O2)[C@H](C)[C@@H](O[C@@H]2O[C@H](C)C[C@H](N(C)C)[C@H]2O)[C@](C)(O)C[C@@H](C)[C@@H]2N[C@@H](COCCOC)O[C@@H]([C@H]2C)[C@]1(C)O	-0.102%	–
C[C@H](CCCC(C)(C)O)[C@H]1CC[C@H]2[C@@H]3CC=C4C[C@@H](O)CC[C@]4(C)[C@H]3CC[C@]12C	-0.0102%	–

Compound	fluorescence, % of fluorescein control	Potency
COc1ccc(/C=C/C(=O)OCCC(C)C)cc1	-0.0096%	–
O=C(NNCNNC(=O)c1ccncc1)c1ccncc1	-0.0326%	–
Cc1ccccc1	–	inactive
C=C1C(=C/C=C2\CCC[C@]3(C)[C@@H]([C@H](C)/C=C/[C@H](C)C(C)C)CC[C@@H]23)C[C@@H](O)C[C@@H]1O	0.0188%	–
CC[C@H](C)[C@H]1O[C@]2(CC[C@@H]1C)C[C@@H]1C[C@@H](C/C=C(\C)[C@@H](O[C@H]3C[C@H](OC)[C@@H](O[C@H]4C[C@H](OC)[C@@H](O)[C@H](C)O4)[C@H](C)O3)[C@@H](C)/C=C/C=C3\CO[C@@H]4[C@H](O)C(C)=C[C@@H](C(=O)O1)[C@]34O)O2	-0.0069%	–
O=C(O)[C@@H](O)[C@H](O)[C@H](O)[C@@H](O)C(=O)O (tested in a mixture with another compound)	-0.121%	–
CCCCC[C@H](O)/C=C/[C@H]1[C@H](O)CC(=O)[C@@H]1CCCCCCC(=O)O	0.0722% [at 18.6 µM]	–
O=P(O)(O)OC[C@H](O)CO	0.0295%	–
Cn1c(O)c(N=NC(N)=S)c2ccccc21	-0.118%	–
CCCC(=O)O[C@]1(C(=O)COC(=O)CC)[C@@H](C)C[C@H]2[C@@H]3CCC4=CC(=O)C=C[C@]4(C)[C@@]3(F)[C@@H](O)C[C@@]21C	-0.0134%	–
CO[C@H]1C[C@H](O[C@H]2[C@H](C)[C@@H](O[C@@H]3O[C@H](C)C[C@H](N(C)C)[C@H]3OC(C)=O)[C@@H](C)C[C@]3(CO3)C(=O)[C@H](C)[C@@H](OC(C)=O)[C@@H](C)[C@@H](C)OC(=O)[C@@H]2C)O[C@@H](C)[C@@H]1OC(C)=O	0.0053% [at 18.6 µM]	–
CCN(CC)c1ccc(C(=C2C=CC(=[N+](CC)CC)C=C2)c2ccccc2)cc1	0.0582%	–
CC(=O)O[C@H]1C[C@@H]2CC[C@@H]3[C@H](CC[C@@]4(C)[C@H]3C[C@H](N3CC[N+](C)(C)CC3)[C@@H]4OC(C)=O)[C@@]2(C)C[C@@H]1N1CC[N+](C)(C)CC1	-0.129%	–
COc1cc(-c2ccc(-[n+]3nc(-c4ccccc4)nn3-c3ccc([N+](=O)[O-])cc3)c(OC)c2)ccc1-[n+]1nc(-c2ccccc2)nn1-c1ccc([N+](=O)[O-])cc1	0.0678%	–
Cn1nnnc1SCC1=C(C(=O)O)N2C(=O)[C@@H](NC(=O)[C@H](OC=O)c3ccccc3)[C@H]2SC1	0.261%	–
Cn1cc(NC(=O)c2cc(NC(=O)c3cc(NC=O)cn3C)cn2C)cc1C(=O)NCCC(=N)N	-0.0192%	–
O=P(O)(O)OC[C@H]1O[C@](O)(COP(=O)(O)O)[C@@H](O)[C@@H]1O	0.0316%	–
C#C[C@]1(O)CC[C@H]2[C@@H]3CCC4=CCCC[C@@H]4[C@H]3C(=C)C[C@@]21CC	0.0855%	–
CN=C1C=CC(=C(c2ccc(N(C)C)cc2)c2ccc(N(C)C)cc2)C=C1	-0.317%	–
